Source: ChEMBL document CHEMBL5308504, “Tm Shift (DSF) assay results for EUbOPEN Chemogenomics Library” (2023)

Molecular target: T1, Transcription intermediary factor 1-alpha (Homo sapiens) (UniProt O15164)
T1 sequence (whole entry): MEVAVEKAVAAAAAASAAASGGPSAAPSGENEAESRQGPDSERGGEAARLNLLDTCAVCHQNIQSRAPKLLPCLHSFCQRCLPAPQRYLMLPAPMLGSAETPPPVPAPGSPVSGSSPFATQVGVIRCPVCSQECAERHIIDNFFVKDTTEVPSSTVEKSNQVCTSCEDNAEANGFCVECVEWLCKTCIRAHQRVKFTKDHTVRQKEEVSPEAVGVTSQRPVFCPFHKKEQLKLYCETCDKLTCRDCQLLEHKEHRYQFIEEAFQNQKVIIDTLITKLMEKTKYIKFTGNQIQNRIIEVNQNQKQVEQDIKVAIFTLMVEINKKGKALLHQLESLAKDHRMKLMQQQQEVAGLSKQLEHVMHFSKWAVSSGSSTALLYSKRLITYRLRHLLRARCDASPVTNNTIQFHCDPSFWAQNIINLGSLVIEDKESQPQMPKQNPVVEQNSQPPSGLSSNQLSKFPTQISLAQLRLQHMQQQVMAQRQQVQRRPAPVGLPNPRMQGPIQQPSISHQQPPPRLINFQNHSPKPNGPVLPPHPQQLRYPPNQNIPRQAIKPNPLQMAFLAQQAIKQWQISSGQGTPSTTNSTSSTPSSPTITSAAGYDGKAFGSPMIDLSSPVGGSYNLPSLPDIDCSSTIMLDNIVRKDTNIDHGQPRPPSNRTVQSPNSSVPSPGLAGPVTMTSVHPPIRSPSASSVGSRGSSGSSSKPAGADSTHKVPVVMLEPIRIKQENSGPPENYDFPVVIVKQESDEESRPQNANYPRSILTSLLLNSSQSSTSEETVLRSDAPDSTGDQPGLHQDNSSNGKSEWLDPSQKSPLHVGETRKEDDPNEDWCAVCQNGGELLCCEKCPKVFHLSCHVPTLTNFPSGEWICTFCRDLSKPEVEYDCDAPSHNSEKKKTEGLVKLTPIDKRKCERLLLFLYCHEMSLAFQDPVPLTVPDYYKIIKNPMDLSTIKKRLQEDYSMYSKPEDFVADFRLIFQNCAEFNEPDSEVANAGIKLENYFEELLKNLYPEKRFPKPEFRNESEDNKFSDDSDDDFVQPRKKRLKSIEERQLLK
Details: Compound concentration 20.0 uM, Protein concentration 2.0 uM, Result type QC Liability

Compound	ΔTm
COc1ccc(COc2ccc(Cc3cnc(N)nc3N)cc2OC)cc1	-1.22 °C
N=C(N)Nc1cc(C2CCNCC2)cc(C(F)(F)F)c1	0.35 °C
CCCCOc1c(C(=O)c2c(F)cc(C)cc2F)c[nH]c2nncc1-2	-1.46 °C
C[C@@H]1CC(=O)N(C2CC2)N=C1c1ccc(NC(=O)N2Cc3ccncc3C2)cc1	0.48 °C
Cc1ccc(-n2nc(C(C)(C)C)cc2NC(=O)Nc2ccccc2F)cc1	-1.64 °C
CCc1ccccc1C(=O)Nc1n[nH]c2c(C)c(F)c(C3C(C#N)=C(C)N(C)C(C)=C3C#N)cc12	-0.71 °C
COc1cc(C)c(S(=O)(=O)N(C)CCC(=O)N[C@H]2CC[C@@H](N3CCC4CN(C)CC4C3)CC2)c(C)c1 (some centres undefined)	-0.4 °C
CCCc1c(OCCCOc2ccc(OCC(=O)O)cc2)ccc(C(C)=O)c1O	-1.6 °C
O=C(O)c1ccc(CN2C[C@@H]3C[C@H]2CN3Cc2ccc(Oc3ccc(-c4ncco4)cc3)cc2)cc1	-1.06 °C
CCCCc1c(-c2ccccc2)nc(N)nc1-c1ccc(OCc2ccccc2)c(F)c1F	-1.94 °C
O=C(O)c1ccc2c(c1)nc(NCc1ccccc1)c1ncncc12	0.06 °C
CS(=O)(=O)c1cc(C2(NC(=O)c3cncc4c3cnn4-c3ccc(F)cc3)CC2)ccn1	0.27 °C
CCC(C)(C)CC[C@H](NC(=O)N1CCOCC1)C(=O)NC1(C#N)CCN(C)CC1	0.53 °C
CC1=C(C(=O)OCCO)[C@@H](c2ccc(C#N)cc2)NC(=O)N1c1cccc(C(F)(F)F)c1	0.4 °C
O=C(O)c1cc2cc(Cc3cccnc3)ccc2o1	-0.74 °C
C[C@@H](COCCC(=O)N1CCN(c2ncc(C(F)(F)F)cn2)CC1)Nc1cn[nH]c(=O)c1C(F)(F)F	-0.95 °C
CS(C)(=O)=Nc1ccc(-c2ccc(-c3nc4[nH]c(O[C@@H]5CO[C@H]6[C@@H]5OC[C@H]6O)nc4cc3Cl)cc2)cc1	0.39 °C
CCCCC[C@@](C)(O)/C=C/[C@H]1C(=O)CC(O)C1C/C=C\CCCC(=O)O (some centres undefined)	-0.59 °C
NC(=O)C1CCCc2c1[nH]c1ccc(Cl)cc21 (centres undefined)	-1.04 °C
CCCN1C(=O)c2ccc(Cl)cc2Nc2ncccc21	0.51 °C

Compound	ΔTm
O=C(CCCN1CCC(O)(c2ccc(Cl)cc2)CC1)c1ccc(F)cc1	-2.64 °C
Cc1csc(-c2nnc(Nc3ccc(Oc4ncccc4-c4ccnc(N)n4)cc3)c3ccccc23)c1	-1.04 °C
COc1cc(F)ccc1-c1ncnc(Nc2cccc(C[S@](C)(=N)=O)c2)n1	-1.99 °C
CN1C(=O)c2ccccc2N(C)c2nc(Nc3cnn(C4CCNCC4)c3)ncc21	-1.94 °C
Cn1ncc(NC(=O)c2nc(-c3c(F)cccc3F)sc2N)c1N1CC[C@@H](N)[C@H](F)CC1	-1.63 °C
CN(C)[C@H]1CCN(c2cc(C(F)(F)F)c(C#N)c(Nc3cccc(CCC(=O)O)c3)n2)C1	0.26 °C
CC(C)C(=O)N1CCC(c2cn(C)c3ncc(NC(=O)c4cccc(C#N)c4)c(C(F)(F)F)c23)CC1	-2.5 °C
N#Cc1c(SCc2csc(-c3ccc(Cl)cc3)n2)nc(N2CCCC2)c(C#N)c1-c1ccc(OCCO)cc1	0.42 °C
O=C(Cc1ccccc1[N+](=O)[O-])Nc1ccc(-c2ccc(C(O)(C(F)(F)F)C(F)(F)F)cc2F)cc1	0.45 °C
CC(C)(C)NC(=O)c1cncn1C1CCN(c2ccc(-c3nnc(C(F)(F)F)o3)cn2)CC1	0.46 °C
Cc1ccccc1Oc1cc(-n2c(=O)cc(C(F)(F)F)[nH]c2=O)c2ccccc2c1Cl	-0.87 °C
CC(C)N(CCCCOCC(=O)O)c1cnc(-c2ccccc2)c(-c2ccccc2)n1	-0.66 °C
Nc1nccc(-c2c(-c3ccc(F)cc3)ncn2C2CCCCC2)n1	-0.83 °C
CC(C)(C)c1cc(NC(=O)c2csc(Nc3ccc(Cl)cc3)n2)no1	0.11 °C
COc1cc2nc(-c3cc(F)ccc3O)nc(N[C@@H]3CNC[C@H]3C(C)(C)O)c2cc1OC	-1.27 °C
COc1cc(-c2cncc(-c3ccc(N4CCN(C(C)C)CC4)cc3)c2C)cc(F)c1C(N)=O	-3.06 °C
Cc1cc(-c2cnc(N)c3c(-c4ccc5scnc5c4)csc23)n(C)n1	-1.95 °C
Cc1nn(C)c(COc2ccc(N3CCN(S(=O)(=O)N(C)C)CC3)cc2)c1-c1cccc2c(CCCOc3cccc4ccccc34)c(C(=O)O)n(CCN3CCOCC3)c12	-0.84 °C
Cc1cc(=O)n(C)c2cc(N3C(=O)CC[C@H](NS(=O)(=O)CC(C)C)[C@H]3c3ccc(Cl)cc3)ccc12	-3.49 °C
